# From PubChem BioAssay
# Hits are enriched below; roughly 1.5% of the tested compounds scored in any of these assays.
# E coli Lon inh: inhibits E. coli Lon protease; 0.42% of 360,000 active; purified E. coli Lon protease, fluorescence polarization; inhibition, % at 7.94 µM; P0A9M0; in the data active means inhibition above about 13%, passing the limit was not always enough;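 further: 0% = enzyme with probe and DMSO and 100% = no enzyme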
# EBV gp42 block: blocks Epstein-Barr virus glycoprotein 42 binding; Fluorescence polarization binding assay, mP read-out; Q1HVG2; inhibition, % (tested at 21.74 µM); 0.42% of 220,000 active; AID 1085; in the data active means inhibition above about 50%
# Target sequence (Q1HVG2 whole entry, looked up): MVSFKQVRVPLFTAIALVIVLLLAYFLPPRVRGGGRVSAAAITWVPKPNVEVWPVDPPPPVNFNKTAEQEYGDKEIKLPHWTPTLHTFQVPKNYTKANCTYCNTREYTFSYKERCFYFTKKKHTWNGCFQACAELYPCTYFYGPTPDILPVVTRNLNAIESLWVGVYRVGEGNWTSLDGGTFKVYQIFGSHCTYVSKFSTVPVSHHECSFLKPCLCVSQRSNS
# MEX-5 binding: C. elegans MEX-5 TCR-2 RNA binding activity; MEX-5/FITC-TCR2 RNA binding, fluorescence polarization; stronger effect = lower value; activity score (negative = inhibition of binding), % at 10 µM; 0.38% of 300,000 active;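 active means inhibition past about -25% in most replicates, and total fluorescence under double the plate's negative control median, limit read from the data; inconclusive means replicates evenly split on the limit, or fluorescence at least double controls; inactive means too little inhibition in most replicates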;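 further: 0% = DMSO and -100% = 5 µM competing unlabeled TCR2 RNA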
# GLD-1 RNA inh: GLD-1-TGE RNA interaction inhibition (C. elegans). Q17339. purified GLD-1 + fluorescein TGE RNA, fluorescence polarization. inhibition, % at 5.96 µM. 0.44% of 320,000 active. AID 2280;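 active means percent inhibition above a per-plate cutoff, the plate mean of test compounds plus 3 SD, cut at about 30% in these data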;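 further: 0% = DMSO wells with GLD-1 and probe and 100% = wells lacking GLD-1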
# MCL1 BIM primary: disrupts human MCL1 binding to BIM-BH3 peptide; GST-MCL1 / FITC-Bim-BH3 fluorescence polarization; inhibition, % at 10.9 µM; 0.68% of 320,000 active;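 active means inhibition above the mean inhibition of all tested compounds plus 3 SD, set per campaign, cut at about 40% in these data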;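 further: 0% = DMSO wells and 100% = unlabeled Bim-BH3 peptide control; higher means more loss of mP so more displacement of Bim peptide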
# Target sequence (Q07820 whole entry, looked up): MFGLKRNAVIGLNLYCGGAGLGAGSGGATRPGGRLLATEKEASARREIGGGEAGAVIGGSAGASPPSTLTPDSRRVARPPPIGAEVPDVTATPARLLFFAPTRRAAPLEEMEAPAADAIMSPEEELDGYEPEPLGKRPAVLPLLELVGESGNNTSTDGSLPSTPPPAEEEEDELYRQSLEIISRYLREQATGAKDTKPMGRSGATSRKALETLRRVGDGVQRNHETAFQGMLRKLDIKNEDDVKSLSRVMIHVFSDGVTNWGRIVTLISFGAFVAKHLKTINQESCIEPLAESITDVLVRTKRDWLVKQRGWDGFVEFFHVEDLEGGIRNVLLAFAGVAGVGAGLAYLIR
# BCLXL inh: inhibitors of human Bcl-xL. inhibition, % at 10.9 µM. 0.7% of 320,000 active. AID 2129. GST-Bcl-xL / FITC-Bim BH3 peptide fluorescence polarization;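 active means inhibition above the mean of all tested compounds plus 3 SD, cutoff set per campaign, cut at about 30% in these data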;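 further: 0% = DMSO wells and 100% = unlabeled Bim-BH3 peptide competitor; inhibitors lower millipolarization by displacing the labeled peptide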
# Bcl-xL conf: counter-screen for MCL1 inhibitors: confirmation of human Bcl-xL inhibitors | shares compounds with MCL1 BIM primary | GST-Bcl-xL / FITC-Bim BH3 peptide FP binding | inhibition, % at 10.9 µM | 54% of 1,700 active;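 active means inhibition above a cutoff equal to the mean inhibition of all tested compounds plus 3 SD, cut at about 30% in these data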;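 further: 0% = DMSO wells and 100% = unlabeled Bim BH3 control peptide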
# MCL1 inh confirm: MCL1-BIM-BH3 interaction inhibition, confirmation. shares compounds with MCL1 BIM primary. GST-MCL1 / FITC-Bim-BH3 fluorescence polarization. inhibition, % at 10.9 µM. 61% of 1,700 active. AID 2168;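 active means inhibition above the average of all tested compounds plus 3 SD, cut at about 40% in these data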;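 further: 0% = DMSO wells and 100% = unlabeled Bim-BH3 control peptide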
# * marks the source's active call; other numbers are inactive results; i = inactive; ? = inconclusive; . = no result given; + = active, no number; ! = not active in a repeat.
SMILES,E coli Lon inh,EBV gp42 block,MEX-5 binding,GLD-1 RNA inh,MCL1 BIM primary,BCLXL inh,others
O=c1[nH]c(=O)n(-c2ccc(F)cc2)c(O)c1/C=C1\C=Nc2ccccc21,-119,.,-37*,-19,-11,18,
Cc1ccc(-n2c(O)c(C=NCc3cccnc3)c(=O)[nH]c2=O)cc1C,7,-28,1,7,7,6,
COc1ccc(Cn2c(O)c(C=Nc3c(C)n(C)n(-c4ccccc4)c3=O)c(=O)[nH]c2=O)cc1,1,-23,3,-10,-6,-4,
N#CC(C#N)=Cc1ccc(-c2ccccc2)o1,.,-68,-43*,-24,-29,9,
CC1(C)CC(=O)C2=C(C1)NC(=O)C21C(C(=O)OC(C)(C)C)=C(N)Oc2ccc(Br)cc21 (stereo unspecified),-1,-11,-1,5,-3,1,
CCS(=O)(=O)CCSP(=O)(OC)OC,-5,.,.,.,.,.,
O=C(c1cc(S(=O)(=O)N2CCC3(CC2)OCCO3)ccc1F)N1CCC2(CC1)OCCO2,-10,0,1,0,-3,-2,
COc1ccc(N=Cc2c(O)n(Cc3ccccc3)c(=S)[nH]c2=O)c(OC)c1,-4,90*,-57*,4,4,7,
O=c1[nH]c(=S)n(-c2ccc(Br)cc2)c(O)c1C=Nc1ccc(N2CCOCC2)cc1,-48,86*,-2,-19,+,170*,Bcl-xL conf=+;MCL1 inh confirm=+
CCCn1cc2c3c(cccc31)C1CC(C)CN(C)C1C2 (stereo unspecified),.,20,-27*,.,.,.,
COC(=O)C1=C(c2cc3ccccc3o2)C[C@@H]2CC[C@H]1N2C(=O)N1CCC(C)CC1,13,.,-2,6,1,-1,
CSc1nc(NC(C)C)nc(NC(C)C)n1,-3,.,.,.,.,.,
CCOC(=O)c1c(/N=C/C2C(=O)NC(=S)NC2=O)sc(C)c1C,.,-57,?,-13,-14,-4,
Cc1c2ccncc2c(C)c2c1[nH]c1ccccc12,-1,113*,-2,0,88*,66*,
Cc1ccnc(-n2c(-c3ccco3)nc3ccccc3c2=O)c1,-6,-12,1,0,1,0,
COc1ccc(N=Nc2c(O)[nH]c(=S)[nH]c2=O)cc1,-66,-125,0,-85,-88,-42,
NS(=O)(=O)c1ccc(-c2ccc(C=C3C(=O)NC(=S)NC3=O)o2)cc1,.,.,-49*,-5,-26,-16,
CN(C)[C@@H]1C(=O)C(C(N)=O)=C(O)[C@@]2(O)C(=O)C3=C(O)c4c(O)cccc4[C@@](C)(O)C3[C@H](O)C12 (stereo partly specified),71,.,-11,77*,+,153*,Bcl-xL conf=37*;MCL1 inh confirm=87*
CC12Cc3cnoc3C=C1CCC1C2CCC2(C)C1CCC2(C)O (stereo unspecified),-15,.,.,.,.,.,
Cc1cc(C)cc(-n2c(O)c(C=Nc3ccc(N4CCOCC4)cc3)c(=O)[nH]c2=S)c1,-27,58*,-52*,-6,-27,-17,
Cc1ccccc1N1C(=O)/C(=C/c2ccco2)C(=O)NC1=S,.,.,-2,6,98*,97*,Bcl-xL conf=97*;MCL1 inh confirm=99*
COc1ccc(N2C(=O)NC(=O)/C(=C\c3ccccc3[N+](=O)[O-])C2=O)cc1,5,-13,1,-6,7,6,
CSc1nc(N)c(N=Nc2ccc([As](=O)(O)O)cc2)c(=O)[nH]1,-6,-14,-34*,-2,8,10,
Cc1ccc(OCC(=O)N2CCCC(N3CCN(c4ccc(F)cc4)CC3)C2)cc1 (stereo unspecified),-8,.,-1,-1,6,9,
COC(=O)Cn1cc(C=C2C(=O)N(C)C(=O)N(C)C2=O)c2ccccc21,.,.,-80*,-9,-14,-5,
SMILES,E coli Lon inh,EBV gp42 block,MEX-5 binding,GLD-1 RNA inh,MCL1 BIM primary,BCLXL inh,others
CN(C)C(=O)Oc1ccc2nnc3ccnn3c2c1,-13,.,-3,12,29,31*,
CC(C)(O)[C@H]1O[C@H]2CC[C@@]3(C)[C@@](O)(CC[C@H]4Cc5c([nH]c6ccccc56)[C@@]43C)C2=CC1=O,.,53*,-28*,74*,100*,83*,Bcl-xL conf=60*;MCL1 inh confirm=76*
COc1ccc2c(c1)NP(=S)(Oc1ccccc1)N2 (stereo unspecified),7,9,-47*,13,57*,50*,Bcl-xL conf=56*;MCL1 inh confirm=82*
CN1C(=O)NC(=O)/C(=C/c2ccc([N+](=O)[O-])o2)C1=O,.,-9,-43*,5,27,30*,
Cc1ccc(N=C(N(C)C)P(=O)(N(C)C)N(C)C)cc1,-4,-10,0,2,9,6,
O=c1[nH]c(=O)n(-c2cccc(Cl)c2)c(O)c1/C=N/c1ccccn1,-42,-19,-29*,-13,-18,-14,
Cc1ccc(C2NC(=S)NC(c3ccc(C)cc3)C23C(=O)NC(=O)NC3=O)cc1 (stereo unspecified),-3,-8,1,-6,5,6,
CCN(CC)C(=O)Cn1cc(C=C2C(=O)N(C)C(=O)N(C)C2=O)c2ccccc21,-4,.,?,-2,-5,2,
COc1ccc(C2C(C(=O)N3CCC4(CC3)OCCO4)c3cc(OC)c(OC)cc3C(=O)N2C)cc1 (stereo unspecified),-7,-4,-1,-1,6,8,
Cc1ccc2c(c1)NP(=S)(Oc1ccccc1)N2 (stereo unspecified),5,.,.,.,.,.,
CN(C)[C@@H]1C(=O)C(C(N)=O)=C(O)[C@@]2(O)C(=O)C3=C(O)c4c(O)ccc(Cl)c4[C@@](C)(O)C3C[C@@H]12 (stereo partly specified),-19,-6,.,.,.,.,
O=C1NC(=O)N(Cc2ccccc2)C(=O)/C1=C\c1ccco1,-96,-2,-30*,-31,-2,-13,
c1ccc(-c2[nH]c(-c3ccccc3)[n+](CC3CO3)c2-c2ccccc2)cc1 (stereo unspecified),-9,57*,3,1,10,8,
CCOC(=O)c1cccc(NC(=O)c2c(O)[nH]c(=O)[nH]c2=O)c1,-5,.,2,-4,4,5,
C[C@]12CCC3C(CC[C@H]4C[C@H](O)CC[C@]34C)C1C[C@H](O)[C@@H]2O (stereo partly specified),-1,.,.,-4,.,.,
CCCC(=O)NC(Oc1ccc(C(C)=O)cc1)C(Cl)(Cl)Cl (stereo unspecified),0,63*,2,0,-1,2,
COc1ccc(/C=C/C(=O)c2c(O)n(CCC3=CCCCC3)c(=O)[nH]c2=O)cc1OC,-13,-83,-47*,-2,-2,-2,
O=C(N/N=C/C1C(=O)NC(=S)N(c2ccccc2)C1=O)c1cc(Br)c(O)c(Br)c1 (stereo unspecified),-1,-8,-79*,-6,9,3,
O=c1[nH]c(=O)n(Cc2ccccc2)c(O)c1/C=C1\C=Nc2ccccc21,-98,90*,?,-39,-47,-27,
